SMILES strings stand for the structures. Active and inactive are the calls of the source. How the calls were made is not given here.

Chain of Thyrotropin receptor (Homo sapiens) (P16473 whole entry, looked up): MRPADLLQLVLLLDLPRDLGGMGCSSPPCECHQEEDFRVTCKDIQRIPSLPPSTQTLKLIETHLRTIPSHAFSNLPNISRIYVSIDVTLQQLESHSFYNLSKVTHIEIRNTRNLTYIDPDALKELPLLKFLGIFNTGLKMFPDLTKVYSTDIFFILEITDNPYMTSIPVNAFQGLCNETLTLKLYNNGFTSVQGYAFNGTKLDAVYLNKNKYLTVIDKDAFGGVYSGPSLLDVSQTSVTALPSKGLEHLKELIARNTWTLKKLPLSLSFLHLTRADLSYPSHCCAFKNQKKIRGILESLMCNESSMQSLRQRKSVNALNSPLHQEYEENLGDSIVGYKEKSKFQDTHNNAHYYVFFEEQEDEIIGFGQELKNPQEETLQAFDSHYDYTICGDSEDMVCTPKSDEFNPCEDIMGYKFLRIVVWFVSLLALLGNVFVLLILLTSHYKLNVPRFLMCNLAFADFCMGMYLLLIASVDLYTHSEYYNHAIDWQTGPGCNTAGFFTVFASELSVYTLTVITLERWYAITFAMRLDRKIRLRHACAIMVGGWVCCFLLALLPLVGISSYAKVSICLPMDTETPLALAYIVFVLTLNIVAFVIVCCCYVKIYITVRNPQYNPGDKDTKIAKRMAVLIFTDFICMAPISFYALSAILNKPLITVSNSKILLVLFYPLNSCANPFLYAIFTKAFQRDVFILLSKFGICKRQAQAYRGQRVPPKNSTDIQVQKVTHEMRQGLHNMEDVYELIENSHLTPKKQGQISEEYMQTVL

This assay deals with Thyrotropin receptor (Homo sapiens) (UniProt P16473). Kind of assay: qHTS for antagonists of the Thyroid Stimulation Hormone Receptor: Hit Validation for Inverse Agonism. Conditions: stronger effect = higher value. From the text:
The thyroid-stimulating hormone receptor (TSHR) is a member of the 7 trans-membrane-spanning receptor (7TMR) family of cell surface receptors. TSHR-mediated hyperthyroidism is important in thyroid pathology. The development of small molecule antagonists of TSHR may lead to therapeutic approaches for TSHR-mediated hyperthyroidism caused by constitutively activating mutations or stimulating auto-antibodies associated with Graves' disease. Graves' disease is the leading cause of hyperthyroidism and is caused by autoantibodies that stimulate TSHR (TsAbs) causing thyroid growth and unregulated overproduction of thyroid hormones and existing treatments have liabilities (agranulocytosis). In addition, TSHRs are known to be expressed in multiple extrathyroidal tissues including bone, brain, kidney, testis, fat and cells of the immune system but the role of the TSHR in these tissues is not clear. Therefore, TSHR antagonists/inverse agonists could be used as probes of extrathyroidal TSHR function. Finally, TSHR inverse agonists, which are a subclass of antagonists that inhibit agonist-independent (or basal or constitutive) TSHR signaling, could be used to inhibit TSH-independent signaling in patients with recurrent or metastatic thyroid cancer who are receiving thyroid hormone to suppress TSH. […]
In general terms: qHTS replaces the single test concentration by a dilution series.
For `COC(=O)C1=C(c2ccc(-c3ccccc3)c(F)c2)C[C@@H]2CC[C@H]1N2C(=O)NCCOc1ccccc1`, the max inhibition was 75% (active).

For the origin of these results see PubChem BioAssay AID602442 (National Center for Advancing Translational Sciences (NCATS), 2012).
